# Assay results from ChEMBL document CHEMBL3988442, “University of Dundee, Small-Polar-MMV Screening Library” (2021).
# Out of some 48,000 compounds screened, about 13,000 (27%) showed an effect of 50% or more. Some of the results follow.
# Test system: Wolbachia pipientis
# Assay: Anti-Wolbachia Cell-Based Screen
# Format: functional
# Design: scale not given: in the data most compounds retested in dose-response had high values
# Details: 5 µM
row,Structure (SMILES),Percent Effect [%]
1,O=C(O)C(F)(F)F.O=C(O)C(F)(F)F.c1cc(CNCC2OCCc3cn(CC4CC4)nc32)cs1 (stereo not given),-9.045
2,N[C@@H]1CCN(Cc2cccc(N3CCOCC3)c2)C[C@H]1O,-37.83
3,Cc1nc(C2CCCN(C(=O)c3cnc(C)s3)C2)no1 (stereo not given),-5.153
4,Cc1ncsc1CCC(=O)NCc1csc(N2CCCC2)n1,13.92
5,CCc1sc(-c2nnc(CNCCn3cccn3)o2)cc1C,-1.143
6,CC(=O)N1CCN(Cc2c(C)ccc3ccccc23)CC(O)C1 (stereo not given),0.367
7,Cc1ccc(-c2nc(C(=O)NCC3CCOC3)cs2)cc1 (stereo not given),113.2
8,Cc1nnc(C(C)N(C)Cc2c(C)nn(-c3ccccc3C)c2C)o1 (stereo not given),-9.364
9,C=C(C)COc1cccc(C(=O)N2CCC3(CC2)CN(C)CCN3C)c1,-0.7727
10,CCc1nc(CCn2cc(-c3nccn3C)nn2)no1,-10.63
11,COc1ccc(SC(C)C(=O)N2CCC(O)CC2)cc1 (stereo not given),1.982
12,c1ccc2c(c1)CC(Cc1cc(N3CCCC3)cnn1)CO2 (stereo not given),9.635
13,CCC(CNC(=O)CNC(C)=O)Oc1cccc(F)c1 (stereo not given),-13.27
14,COCC1CC2(CCN(C(=O)c3ccccc3C)CC2)CN1C(C)C.O=C(O)C(F)(F)F (stereo not given),101.7
15,Cc1cc(C)n(CCN2CCN(C(=O)c3ccc(Br)o3)CC2)n1,17.42
16,CS(=O)(=O)c1cccc(C(=O)NCC2(c3ccccc3)CC2)c1,-5.384
17,COc1c(C2CCCN2C(=O)c2nccnc2N)c(C)nn1C (stereo not given),108.6
18,COCC(=O)NC(c1ccc(Cl)cc1)C(F)(F)F (stereo not given),5.635
19,CCn1nc(C)cc1S(=O)(=O)N1CCC2(CCCN(C(C)C)C2=O)C1 (stereo not given),-24.78
20,NC(=O)C(NC(=O)c1cc(Cl)c[nH]1)c1ccccc1 (stereo not given),10.72
21,O=C(Nc1ccc(-c2ccccc2)cc1)N1C[C@@H]2CNC[C@]2(C(=O)O)C1,6.586
22,Cc1nccn1-c1cc(CNC(=O)C2CCC(=O)NC2)ccn1 (stereo not given),-12.56
23,c1cc(-c2ccn(CCN3CCCC3)n2)cc(-c2nccs2)c1,-3.86
24,c1cc(CNCC2CNc3ccnn3C2)cc(OC2CCCC2)n1 (stereo not given),105.3

row,Structure (SMILES),Percent Effect [%]
1,Cc1ccccc1CNC(=O)CNc1ccc(OC2CCOC2)cc1 (stereo not given),97.09
2,Cc1ccc(CN(Cc2nc3c(cnn3C)c(=O)[nH]2)C2CC2)o1,96.47
3,CNC(=O)NC(=O)CSc1ccc2c(c1)CCC2,-2.658
4,c1ccc(-c2nc(CN3CCn4c(nnc4C4CC4)C3)cs2)cc1,1.064
5,O=C(CCn1nc(C(=O)Nc2ccccc2)ccc1=O)Nc1nccs1,112.6
6,Cc1nonc1C1CCCN1C(=O)c1cc2n(n1)CCCNC2 (stereo not given),-3.031
7,CC(C)SCC(=O)N1CCc2c(nc(N(C)C)nc2N(C)C)C1,-6.369
8,O=C(c1ccnnc1)N1CCc2ncnc(C3CCOC3)c2CC1 (stereo not given),-19.12
9,Cc1nc(CN2CCCN(C(=O)c3cccn3C)CC2)cs1,-4.038
10,CC(C)c1nc(CN(C)C(=O)Cn2nc3ccccc3n2)no1,-13.5
11,O=C1CN(CCCNC(=O)Nc2cccc(Cl)c2F)CCN1,1.597
12,CCOc1ncnc2c1CCN(C(=O)NCc1cccnc1)CC2.O=C(O)C(F)(F)F,0.188
13,CC(C)(C)c1nnc(CN2CCN(C(=O)N3CCCCC3)CC2)o1,1.432
14,CCN(Cc1cccc2c1OCCO2)C(=O)NC(C)(C)C,-7.864
15,CC(C)(C)c1ccc2c(c1)CCN2C(=O)c1[nH]c(=O)[nH]c(=O)c1N,1.564
16,CN(C)S(=O)(=O)N1C[C@@H]2CC[C@H](C1)N(Cc1ccc3nsnc3c1)C2,4.433
17,CC(C)COCC(NC(=O)c1cc[nH]n1)c1ccco1 (stereo not given),4.731
18,Cn1ccnc1COc1ccc(CSc2nnnn2C)cc1,6.685
19,CO[C@H]1CCN(Cc2cnn(C)c2)[C@@H]2CN(Cc3cccnc3)C[C@H]12.O=C(O)C(F)(F)F.O=C(O)C(F)(F)F.O=C(O)C(F)(F)F,4.089
20,O=C(NCc1ccccc1CO)Nc1ccc2c(c1)CCC2,-12.78
21,Cc1nc(C)n(CC2CCCCN2Cc2ncc(C(C)(C)C)o2)n1 (stereo not given),8.215
22,Cc1ccc(C2CCCN(S(C)(=O)=O)C2)nc1 (stereo not given),144.7
23,COCCN1CCC2(CC1)CC1(CCN(S(C)(=O)=O)CC1)N(C)C2=O.O=C(O)C(F)(F)F,-9.423
24,Cc1ccnc(OC[C@]23COC[C@H]2CN(C(=O)Cc2ccsc2)C3)n1,106.6

row,Structure (SMILES),Percent Effect [%]
1,CCCc1cc(C(=O)N(C)Cc2cnn(-c3cccc(OC)c3)c2)[nH]n1,1.853
2,COC(=O)C(C)CN(Cc1ccccc1)C(=O)CN1CCCNC1=O (stereo not given),-9.826
3,CC(C)(C)n1ncc2c1NC(=O)CC2c1ccsc1 (stereo not given),12.08
4,COc1cc(N2C[C@@H]3COC[C@@H](Cc4nc(C)no4)[C@@H]3C2)ncn1,118.7
5,Cc1cc(C(=O)N2C[C@@H](CN(C)CCN(C)C)[C@@H](CO)C2)nc(C)n1,-17.75
6,Cn1ccc(C(=O)N2CCOC3(COCCN(CC4CC4)C3)C2)n1.O=C(O)C(F)(F)F (stereo not given),108.5
7,CC1c2ncc(Cn3cccn3)n2CCN1Cc1ccccn1.O=C(O)C(F)(F)F.O=C(O)C(F)(F)F (stereo not given),102.5
8,CC(C)N(C)[C@@H]1CCN(c2ncccn2)[C@H]1Cc1ccncc1.O=C(O)C(F)(F)F.O=C(O)C(F)(F)F,-5.254
9,Cc1ccc(CN2CCOC3(COCCN(S(C)(=O)=O)C3)C2)o1.O=C(O)C(F)(F)F (stereo not given),-4.149
10,COc1cc(-c2n[nH]c(CN)n2)cc(OC)c1OC,105.2
11,CSc1nc2cc(C)n(CC(=O)N3CCCC3)c2c(=O)n1CC(C)C,4.703
12,Cn1ncc2c(N3CCN(CCC(N)=O)CC3)nc(C3CCCC3)nc21,3.18
13,O=C(O)C(F)(F)F.O=S(=O)(C1CC1)N1CC[C@@H](OCC2CC2)[C@@H]1Cc1ccncc1,-7.9
14,CCCc1c(C2CCOC(C)(C)C2)nc(N)c(C#N)c1-c1cnn(C)c1 (stereo not given),105.7
15,Cc1nc2ccc(C(=O)N3CCC(COc4ccccn4)CC3)cc2[nH]1,160.4
16,CCOC(=O)NC(CNC(=O)c1cn(C)cn1)CC(C)C (stereo not given),-4.121
17,COc1ccc(Br)cc1CC(=O)Nc1cc(C)n[nH]1,-11.39
18,COc1cccc(N2CCN(Cc3cc(C)cc(F)c3)CC2=O)c1,130.9
19,Cc1ccc2cc(C(=O)NCCN3CCS(=O)(=O)CC3)c(C)nc2c1,-6.636
20,COCCN(C)C(=O)c1nc2c(s1)CCCN2S(C)(=O)=O,-10.12
21,c1ccc(-c2nc(CNC3CCc4ncnn4C3)no2)cc1 (stereo not given),109.8
22,Cc1nnc(CCNC2CCN(c3ncnc4c(C)csc34)CC2)s1,-2.082
